Drawing on PubChem BioAssay, this text covers composite z-score and z-score for 13 molecules.

In assay [1] the test system is Wnt5a (protein binding on small-molecule microarray). As to the kind of experiment: small molecules binding Wnt5a protein – biophysical, small-molecule microarray, 635/667 nm fluorescence, primary screen (AID 1142).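 Also: fluorescence read at 667 nm with signal to noise per printed feature.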 To be noted: 635 nm fluorescence, higher = more signal.
The nature of assay [2]: ATP-based viability of Huh7 replicon cells – cell-based, CellTiter-Glo luminescence, basal, 48 h, cytotoxicity control for HCV replication inhibitor project, primary screen (AID 1143).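 Also: Huh7 hepatoma cells carrying a hepatitis C replication reporter with no stimulus; test concentration not given here.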 As to conditions: higher = more signal, called active from +8 up or from −8 down.
The nature of assay [3]: Pseudomonas biofilm growth suppression – PAO1 strain, BacTiter-Glo luminescence, LB-PBS, primary screen (AID 1144). To be noted: P. aeruginosa PAO1 biofilm, 12 h, higher = more signal.
Assay [4] in a line: basal CRE-LacZ reporter activity in PC12 – cell-based, unstimulated, primary screen (AID 1145). As to conditions: no forskolin, luminescence, 4.5 h, higher = more signal, called active from +8 up or from −8 down.
Assay [5] in a line: forskolin-driven CRE-LacZ activity in PC12 – cell-based, CRE-LacZ reporter, forskolin-stimulated, primary screen (AID 1146).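 Also: PC12 cells with 6xCRE LacZ reporter stimulated by forskolin 10 µM; beta-galactosidase reporter signal reflecting CREB driven transcription.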 As to conditions: luminescence, 4.5 h, higher = more signal, called active from +8 up or from −8 down.
Assay [6] deals with Streptavidin (Streptomyces avidinii) (UniProt P22629). Briefly: compounds binding control protein streptavidin – biophysical, small-molecule microarray, 635/667 nm fluorescence, artefact control for SMM compound annotation, primary screen (AID 1147).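 Also: signal reflects streptavidin binding to arrayed compounds as a control protein.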 To be noted: higher = more signal.
Assay [7] is described as follows: probe aInhba binding on compound microarray – biochemical, small-molecule microarray, 635/667 nm fluorescence, primary screen (AID 1148).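 Also: score merges 667nm spot fluorescence with signal-to-noise for antibody binding to printed compounds.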 To be noted: higher = more signal.
Assay [8] deals with Torsin-1A (Homo sapiens) (UniProt O14656). As to the kind of experiment: TOR1A wild-type binding on microarray – cell lysate, small-molecule microarray, lysate, 635/667 nm, primary screen (AID 1149). As to conditions: COS7 hTOR1A-WT lysate, 635 nm fluorescence, higher = more signal.
Assay [9] shares this target. As to the kind of experiment: torsin A mutant lysate binding on microarrays – cell lysate, small-molecule microarray, COS7 lysate, 635/667 nm fluorescence, primary screen (AID 1150).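 Also: score pools 667 nm emission and signal to noise measuring lysate protein binding.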 To be noted: COS7 hTOR1A mutant lysate, 635 nm fluorescence, higher = more signal.
In assay [10] the test system is Sonic hedgehog protein (Shh). Briefly: Sonic hedgehog microarray binding compounds – biochemical, small-molecule microarray, 635/667 nm fluorescence, primary screen (AID 1151).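 Also: Shh protein binding to compounds spotted on small-molecule microarray slides; score combines spot fluorescence intensity with signal-to-noise across triplicate slides.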 To be noted: 635 nm fluorescence, higher = more signal.

Calls of active or inactive are those of the source. Unless noted, no rule for the calls is given here.

Sequence of Torsin-1A (Homo sapiens) (O14656 whole entry, looked up): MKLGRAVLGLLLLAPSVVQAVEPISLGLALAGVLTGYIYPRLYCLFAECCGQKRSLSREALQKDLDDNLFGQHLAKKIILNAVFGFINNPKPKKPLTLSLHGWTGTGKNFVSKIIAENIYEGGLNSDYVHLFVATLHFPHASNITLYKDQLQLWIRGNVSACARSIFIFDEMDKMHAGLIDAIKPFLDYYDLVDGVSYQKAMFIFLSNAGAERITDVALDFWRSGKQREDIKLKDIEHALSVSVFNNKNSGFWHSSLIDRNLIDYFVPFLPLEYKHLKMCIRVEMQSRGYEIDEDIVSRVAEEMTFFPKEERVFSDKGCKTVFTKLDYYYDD
Sequence of Streptavidin (Streptomyces avidinii) (P22629 whole entry, looked up): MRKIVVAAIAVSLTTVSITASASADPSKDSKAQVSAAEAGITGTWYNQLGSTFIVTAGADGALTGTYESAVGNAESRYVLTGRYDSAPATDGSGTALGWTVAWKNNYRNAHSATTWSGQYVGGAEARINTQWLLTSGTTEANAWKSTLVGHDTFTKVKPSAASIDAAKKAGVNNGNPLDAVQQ

In the case of `COc1ccc([Si](C)(C)[C@H]2[C@H](CCO)O[C@@]3(C(=O)N(Cc4cccc(N5C(=O)c6ccccc6Oc6ccccc65)c4)c4ccccc43)[C@@H]2C)cc1`, the composite z-score in assay [1] was 0.0511; in [6], 0.4; in assay [7], -0.05; with Torsin-1A (Homo sapiens) [8] it was -0.412; in the assay with Torsin-1A (Homo sapiens) [9], -0.54; in assay [10] it was 0.734. Besides, the z-score in assay [2] is -6.96 (inactive); in assay [3], -0.365 (inactive); in assay [4], 0.716 (inactive); in assay [5] it was -1.1 (inactive).
For `C[C@@H]1ON(c2ccc(I)cc2)[C@H](c2cccc(NC(=O)OCC3c4ccccc4-c4ccccc43)c2)[C@H]1C(=O)N1C(=O)OC[C@H]1Cc1ccccc1`, the composite z-score in assay [1] is 0.0217; in [6] it was 0.226; in assay [7] it was -0.0893; with Torsin-1A (Homo sapiens) [8], 0.579; in the assay with Torsin-1A (Homo sapiens) [9], -0.0059; in [10] it was 0.851. The z-score is -0.659 (inactive) in assay [2], -0.215 (inactive) in [3], 2.13 (inactive) in [4] and -0.0677 (inactive) in [5].
Turning to `COC(=O)C1=CC(CCCO)=CC(c2cccs2)N(Cc2cc3c(cc2Br)OCO3)C=C1C(=O)OC` (stereo not given), the composite z-score in assay [1] came to 0.46; in assay [6], 1.99; in assay [7], 0.0659; with Torsin-1A (Homo sapiens) [8], 0.565; in the assay with Torsin-1A (Homo sapiens) [9] it was 1.12; in assay [10], 0.322. Moreover, the z-score in assay [2] is -1.96 (inactive); in [3], 0.587 (inactive); in assay [4] it was 0.326 (inactive); in [5], 0.458 (inactive).
As for `COc1ccc([Si](C)(C)[C@@H]2[C@@H](CC(=O)N3CCC[C@H]3CO)O[C@]3(C(=O)N(Cc4ccc(N5CCOC5=O)cc4)c4ccccc43)[C@H]2C)cc1`, the composite z-score in [1] is -0.014; in assay [6] it was 0.084; in assay [7], -0.024; in the assay with Torsin-1A (Homo sapiens) [8], 0.515; with Torsin-1A (Homo sapiens) [9] it was 0.557; in assay [10], 1.42. The z-score in assay [2] is -3.75 (inactive); in [3] it was -0.0278 (inactive); in assay [4], 2.4 (inactive); in assay [5], -1.2 (inactive).
On to `C=C(CCCC)C(=O)CC[C@@H](OC(=O)c1ccccc1-c1ccccc1C(=O)O)c1ccccc1OCCO`, for which the composite z-score was 0.0726 in assay [1]; -0.34 in assay [6]; -0.157 in assay [7]; 1.21 in the assay with Torsin-1A (Homo sapiens) [8]; 0.818 with Torsin-1A (Homo sapiens) [9]; 1.56 in assay [10]. The z-score was -1.62 (inactive) in [2], -0.131 (inactive) in assay [3], 6.69 (inactive) in [4] and 2.06 (inactive) in [5].
On to `C=C(CCCC)/C(=C/C[C@H](OC(C)=O)c1cccc(OCCO)c1)c1cnc2ccccc2c1`, for which the composite z-score in [1] was 0.0596; in [6], 0.247; in assay [7], -0.208; in the assay with Torsin-1A (Homo sapiens) [8], -0.268; in the assay with Torsin-1A (Homo sapiens) [9] it was -0.348; in assay [10], 0.477. Also, the z-score in assay [2] is -0.717 (inactive); in assay [3] it was 0.768 (inactive); in [4], 7.36 (inactive); in assay [5], -0.134 (inactive).
Regarding `CCCCCCc1nc(-c2ccc(-c3ccc(Cl)c(Cl)c3)o2)cc2c1[Si](C(C)C)(C(C)C)OC2`, the composite z-score was -0.905 in assay [1]; -1.24 in [6]; -0.261 in assay [7]; -1.83 with Torsin-1A (Homo sapiens) [8]; -0.526 with Torsin-1A (Homo sapiens) [9]; -0.583 in [10]. Also, the z-score was -5.45 (inactive) in assay [2], -1.51 (inactive) in assay [3], -0.621 (inactive) in assay [4] and 1.29 (inactive) in [5].
In the case of `O=C(NCc1ccccc1)[C@@H]1c2ccccc2C(=O)N(Cc2ccc(OC(F)(F)F)cc2)[C@H]1c1ccc(CO)cc1`, the composite z-score in assay [1] was -0.134; in [6], -0.756; in assay [7], 0.0102; in the assay with Torsin-1A (Homo sapiens) [8], 0.521; in the assay with Torsin-1A (Homo sapiens) [9], 0.162; in [10], -0.493. For the same molecule, the z-score in assay [2] is -0.495 (inactive); in assay [3] it was 0.0274 (inactive); in assay [4], 0.208 (inactive); in assay [5] it was 0.129 (inactive).
On to `O=C(NCc1ccccc1)[C@@H]1c2ccccc2C(=O)N(Cc2cc(C(F)(F)F)cc(C(F)(F)F)c2)[C@H]1c1ccc(CO)cc1`, for which the composite z-score in [1] was 0.145; in assay [6], 0.556; in [7] it was -0.0405; with Torsin-1A (Homo sapiens) [8] it was -0.137; with Torsin-1A (Homo sapiens) [9], 0.759; in assay [10], 1.93. The z-score was -1.69 (inactive) in assay [2], -1.69 (inactive) in [3], 0.0387 (inactive) in assay [4] and 0.119 (inactive) in [5].
`CCCCC(O)C1C=CC2C(=O)N(c3ccccc3)C(=O)C2N1Nc1ccc(C#N)cc1` (stereo not given): the composite z-score in [1] was -0.0416; in assay [6] it was 0.718; in assay [7], 0.545; with Torsin-1A (Homo sapiens) [8], 0.242; with Torsin-1A (Homo sapiens) [9] it was 0.179; in [10], -0.492. In addition, the z-score in assay [2] was 0.739 (inactive); in assay [3], -1.25 (inactive); in assay [4], 0.632 (inactive); in assay [5] it was 0.719 (inactive).
Turning to `COc1ccc(C(O)C2C=CC3C(=O)N(c4ccccc4)C(=O)C3N2Nc2ccc([N+](=O)[O-])cc2)c2ccccc12` (stereo not given), the composite z-score in assay [1] came out at 0.328; in [6], 1.86; in assay [7], 0.12; in the assay with Torsin-1A (Homo sapiens) [8], 0.771; with Torsin-1A (Homo sapiens) [9] it was 0.163; in assay [10], 0.0892. Also, the z-score in assay [2] was -0.8 (inactive); in assay [3], -0.557 (inactive); in [4], -0.228 (inactive); in assay [5], -0.838 (inactive).
With `C=CCN1Cc2ccccc2[C@H]2OC(c3ccc(OCCCO)cc3)=N[C@@]2(CCS(=O)(=O)c2ccccc2)C1=O`, the composite z-score in assay [1] was 1.07; in assay [6], 0.22; in assay [7], 0.275; in the assay with Torsin-1A (Homo sapiens) [8], 0.695; with Torsin-1A (Homo sapiens) [9], 1.26; in assay [10] it was 1.28. Moreover, the z-score in assay [2] was -2.3 (inactive); in [3] it was 0.477 (inactive); in [4] it was 1.44 (inactive); in assay [5], -1.27 (inactive).
For the molecule `CN1C(=O)C2C(C1=O)C1C=C(CCCO)C2C(C2CC2)N1Cc1cccc(OC(F)(F)F)c1` (stereo not given), the composite z-score in assay [1] is -0.317; in assay [6], 0.851; in [7], -0.101; in the assay with Torsin-1A (Homo sapiens) [8], 1.03; in the assay with Torsin-1A (Homo sapiens) [9], 1.76; in assay [10], -0.525. Besides, the z-score in assay [2] is -0.591 (inactive); in [3], 0.55 (inactive); in assay [4], -0.348 (inactive); in [5] it was 1.3 (inactive).
